# Measured values published in PubChem BioAssay (EPA / NIEHS).
# More than one record can exist for a structure, and the calls need not agree. Active and inactive are the calls of the source. The calls were made as follows: active = hit-call score of the fitted dose curve at least 0.9, where 1 is the maximum; inactive = score below 0.9.
# Columns and labels:
# [1] = ATG_GRE_CIS: Attagene CIS-FACTORIAL HepG2 Assay for human Glucocorticoid Response Elements (GRE) (AID 2282947); details: HepG2 GRE cis-reporter, Attagene multiplex mRNA; actives raise or lower the signal
# How it was run: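 Fluorescence intensity of reporter-specific cDNA fragments, separated by capillary electrophoresis, provides the signal. Constructs carry cis-regulating promoters in transiently transfected HepG2 liver cells; 24 h incubation; fitting is bidirectional against DMSO.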
# [2] = ATG_ISRE_CIS: Attagene CIS-FACTORIAL HepG2 Assay for human Interferon Regulatory Factor 1 (IRF1) binding to an Interferon-Stimulated Response Element (ISRE) (AID 2282948); details: HepG2 ISRE cis-reporter (Attagene), mRNA transcription readout; actives raise or lower the signal
# How it was run: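 Endogenous transcription factor activity read as reporter transcript abundance via RT-PCR and capillary electrophoresis. HepG2 cells transiently transfected, 24 h chemical exposure. Gain or loss fitted against DMSO baseline.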
# [3] = ATG_M_32_CIS: Attagene CIS-FACTORIAL HepG2 Assay for M32 Transcription Factor (Internal Marker) (AID 2282949); details: HepG2 Attagene cis-factorial M32 reporter, mRNA; actives raise or lower the signal;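 also: background control marker of the multiplexed CIS panel rather than a real target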
# How it was run: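 HepG2 human liver cells transiently transfected with cis-promoter-driven multiple reporter transcription units, dosed 24 h. Reporter mRNA quantified by RT-PCR, FAM-labelled primer extension, HpaI digest and capillary electrophoresis; bidirectional fit versus DMSO baseline.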
# [4] = ATG_M_06_CIS: Attagene CIS-FACTORIAL HepG2 Assay for M06 Transcription Factor (Internal Marker) (AID 2282950); details: HepG2 Attagene CIS-FACTORIAL M06 internal marker reporter; actives raise or lower the signal
# How it was run: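 Internal background marker within multiplexed cis-reporter HepG2 system. Cells transiently transfected, dosed 24 h; reporter mRNA measured by RT-PCR, HpaI digestion and capillary electrophoresis. Bidirectional fit relative to DMSO.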
# [5] = target: Hypoxia-inducible factor 1-alpha (Homo sapiens) (UniProt Q16665); assay: ATG_HIF1a_CIS: Attagene CIS-FACTORIAL HepG2 Assay for human Hypoxia Inducible Factor 1 (HIF1A) (AID 2282951); details: HepG2 Attagene cis-factorial HIF1a reporter transcription; actives raise or lower the signal
# Chain of Hypoxia-inducible factor 1-alpha (Homo sapiens) (Q16665 whole entry, looked up): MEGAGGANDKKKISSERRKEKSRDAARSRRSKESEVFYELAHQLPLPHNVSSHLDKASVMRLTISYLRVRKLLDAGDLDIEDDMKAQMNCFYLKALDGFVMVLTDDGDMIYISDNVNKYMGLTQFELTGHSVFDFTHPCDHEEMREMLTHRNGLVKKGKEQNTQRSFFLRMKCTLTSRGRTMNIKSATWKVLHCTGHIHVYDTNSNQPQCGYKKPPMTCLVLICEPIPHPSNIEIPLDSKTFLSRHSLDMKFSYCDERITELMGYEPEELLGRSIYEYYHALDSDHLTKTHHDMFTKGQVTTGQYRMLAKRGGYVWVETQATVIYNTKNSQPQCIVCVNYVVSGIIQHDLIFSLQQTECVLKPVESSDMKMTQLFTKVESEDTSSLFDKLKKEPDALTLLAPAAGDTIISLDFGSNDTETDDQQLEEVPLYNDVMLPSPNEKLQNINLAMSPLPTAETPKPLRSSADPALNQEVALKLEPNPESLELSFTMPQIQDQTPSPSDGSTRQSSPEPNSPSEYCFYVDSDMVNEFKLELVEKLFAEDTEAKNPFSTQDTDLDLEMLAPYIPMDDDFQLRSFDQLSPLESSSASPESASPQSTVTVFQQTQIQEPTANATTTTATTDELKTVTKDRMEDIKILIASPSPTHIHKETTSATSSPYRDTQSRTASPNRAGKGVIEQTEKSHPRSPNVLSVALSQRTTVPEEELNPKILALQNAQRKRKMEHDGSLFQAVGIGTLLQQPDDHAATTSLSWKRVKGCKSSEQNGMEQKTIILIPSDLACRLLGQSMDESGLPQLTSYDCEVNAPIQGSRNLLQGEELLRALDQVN
# How it was run: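 Cis-element reporter constructs were transiently transfected into HepG2 cells, which were treated for 24 h; reporter RNA was reverse-transcribed, amplified, labelled and resolved by capillary electrophoresis.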
# [6] = target: Hepatocyte nuclear factor 6 (Homo sapiens) (UniProt Q9UBC0); assay: ATG_HNF6_CIS: Attagene CIS-FACTORIAL HepG2 Assay for human Hepatocyte Nuclear Factor 6 (HNF6) (AID 2282952); details: HepG2 Attagene cis-factorial HNF6 reporter transcription; actives raise or lower the signal
# Chain of Hepatocyte nuclear factor 6 (Homo sapiens) (Q9UBC0 whole entry, looked up): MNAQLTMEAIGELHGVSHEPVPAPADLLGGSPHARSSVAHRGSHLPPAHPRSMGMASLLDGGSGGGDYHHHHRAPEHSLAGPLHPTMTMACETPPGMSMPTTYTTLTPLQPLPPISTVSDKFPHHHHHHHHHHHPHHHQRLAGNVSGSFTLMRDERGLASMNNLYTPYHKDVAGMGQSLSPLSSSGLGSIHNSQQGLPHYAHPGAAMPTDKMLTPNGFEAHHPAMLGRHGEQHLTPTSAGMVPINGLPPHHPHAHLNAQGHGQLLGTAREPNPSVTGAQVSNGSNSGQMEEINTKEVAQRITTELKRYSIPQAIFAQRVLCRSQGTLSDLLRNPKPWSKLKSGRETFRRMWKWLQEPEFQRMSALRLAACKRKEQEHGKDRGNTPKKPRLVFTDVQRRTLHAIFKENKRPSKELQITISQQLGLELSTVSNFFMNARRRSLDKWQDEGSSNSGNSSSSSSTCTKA
# How it was run: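 Endogenous factor activity read in transiently transfected HepG2 via promoter-regulated reporter transcripts. RNA harvested 24 h post-dosing, reverse-transcribed, PCR-amplified, FAM-labelled, HpaI-digested and resolved by capillary electrophoresis; fitted in both directions against DMSO.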
# [7] = target: Heat shock factor protein 1 (Homo sapiens) (UniProt Q00613); assay: ATG_HSE_CIS: Attagene CIS-FACTORIAL HepG2 Assay for human Heat Shock Transcription Factor 1 (HSE) (AID 2282953); details: HepG2 HSE cis-reporter, Attagene RNA transcription; actives raise or lower the signal
# Chain of Heat shock factor protein 1 (Homo sapiens) (Q00613 whole entry, looked up): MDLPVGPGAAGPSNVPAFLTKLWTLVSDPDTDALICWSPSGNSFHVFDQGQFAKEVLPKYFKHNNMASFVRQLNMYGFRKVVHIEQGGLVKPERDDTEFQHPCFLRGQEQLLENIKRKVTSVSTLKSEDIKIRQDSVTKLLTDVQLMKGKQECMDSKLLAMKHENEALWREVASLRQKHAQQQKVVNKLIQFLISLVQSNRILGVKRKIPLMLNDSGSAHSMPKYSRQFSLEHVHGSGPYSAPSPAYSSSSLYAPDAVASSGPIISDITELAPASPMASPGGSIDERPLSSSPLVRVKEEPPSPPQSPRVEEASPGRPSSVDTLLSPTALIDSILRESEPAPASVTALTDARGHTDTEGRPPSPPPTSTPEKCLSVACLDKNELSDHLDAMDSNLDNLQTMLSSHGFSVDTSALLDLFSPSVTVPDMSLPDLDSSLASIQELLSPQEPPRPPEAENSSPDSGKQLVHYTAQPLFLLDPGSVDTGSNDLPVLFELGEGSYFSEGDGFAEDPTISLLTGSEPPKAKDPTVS
# How it was run: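 HepG2 cells transfected with cis-promoter reporter units sensing endogenous transcription factor activity; reporter mRNA quantified 24 h post-dose by RT-PCR and capillary electrophoresis of 6-FAM-labelled products. Bidirectional fitting against DMSO.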
# [8] = ATG_MRE_CIS: Attagene CIS-FACTORIAL HepG2 Assay for human Metal Responsive Element (MRE) (AID 2282954); details: HepG2 MRE cis-reporter transcription, Attagene multiplex; actives raise or lower the signal
# How it was run: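 Measured here is mRNA induction from an MRE cis-element reporter in HepG2 after 24 h, quantified by fluorescence of labelled RT-PCR products on capillary electrophoresis; gain- and loss-of-signal fits use DMSO as baseline.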
# [9] = ATG_PBREM_CIS: Attagene CIS-FACTORIAL HepG2 Assay for human Phenobarbital-responsive Enhancer Module (PBREM) (AID 2282955); details: HepG2 PBREM cis-reporter, Attagene multiplexed transcription; actives raise or lower the signal
# How it was run: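 Multiplexed cis-reporter readout in human hepatoma HepG2 cells; PBREM-regulated transcript quantified after 24 h exposure by fluorescent RT-PCR fragment analysis. Signal changes up or down fitted relative to DMSO.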
# [10] = target: Paired box protein Pax-6 (Homo sapiens) (UniProt P26367); assay: ATG_Pax6_CIS: Attagene CIS-FACTORIAL HepG2 Assay for human Paired Box 6 (PAX6) (AID 2282956); details: HepG2 CIS-FACTORIAL PAX6 reporter transcription, RNA readout; actives raise or lower the signal
# Chain of Paired box protein Pax-6 (Homo sapiens) (P26367 whole entry, looked up): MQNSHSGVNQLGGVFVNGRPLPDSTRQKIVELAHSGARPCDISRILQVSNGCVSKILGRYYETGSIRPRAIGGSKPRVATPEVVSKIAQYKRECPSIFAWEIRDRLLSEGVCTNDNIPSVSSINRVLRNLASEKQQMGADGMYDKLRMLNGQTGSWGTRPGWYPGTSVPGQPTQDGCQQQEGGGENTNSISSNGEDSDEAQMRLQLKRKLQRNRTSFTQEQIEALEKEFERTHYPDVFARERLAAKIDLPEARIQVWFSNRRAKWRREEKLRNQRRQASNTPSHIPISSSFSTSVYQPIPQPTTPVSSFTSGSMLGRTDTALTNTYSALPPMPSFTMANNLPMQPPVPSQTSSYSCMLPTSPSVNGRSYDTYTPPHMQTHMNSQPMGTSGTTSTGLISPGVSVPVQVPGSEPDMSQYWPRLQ
# How it was run: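 Read-out is reporter transcript level, measured by RT-PCR with fluorescent primer extension and capillary electrophoresis after 24 h dosing of transfected HepG2 cells. Activity in either direction fitted relative to DMSO control.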
# [11] = ATG_PXRE_CIS: Attagene CIS-FACTORIAL HepG2 Assay for human Pregnane X Receptor Element (PXRE) (AID 2282957); details: HepG2 Attagene CIS-FACTORIAL PXRE reporter, mRNA; actives raise or lower the signal
# How it was run: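 Reporter transcripts under endogenous PXR-responsive cis-regulation quantified from total RNA of transfected HepG2 cells 24 h post-dosing, via RT-PCR with fluorescent primer extension and capillary electrophoresis. Gain or loss of signal fitted against DMSO baseline.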
# [12] = ATG_PPRE_CIS: Attagene CIS-FACTORIAL HepG2 Assay for human Peroxisome Proliferator-activated Response Element (PPRE) (AID 2282958); details: HepG2 PPRE cis-element reporter, Attagene transcription factor profiling; actives raise or lower the signal
# How it was run: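 DMSO served as negative control and baseline for bidirectional curve fitting. Signal came from PPRE-regulated reporter mRNA in HepG2 cells, measured 24 h post-dosing by RT-PCR, 6-FAM primer extension and capillary electrophoresis.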
# [13] = ATG_RORE_CIS: Attagene CIS-FACTORIAL HepG2 Assay for human RAR-related Orphan Receptor Element (RORE) (AID 2282959); details: HepG2 Attagene cis-factorial RORE reporter, mRNA; actives raise or lower the signal
# How it was run: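 Transfect HepG2 with MRTUs; treat 24 h; extract RNA; RT with oligo(dT); PCR with reporter-specific primers; 6-FAM primer extension; HpaI digest 2 h at 37 C; capillary electrophoresis. Fit vs DMSO, bidirectional.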
# [14] = target: Transcription factor Sp1 (Homo sapiens) (UniProt P08047); assay: ATG_Sp1_CIS: Attagene CIS-FACTORIAL HepG2 Assay for human Specificity Protein 1 (Sp1) (AID 2282961); details: HepG2 Sp1 cis-reporter transcription, actives raise or lower the signal
# Chain of Transcription factor Sp1 (Homo sapiens) (P08047 whole entry, looked up): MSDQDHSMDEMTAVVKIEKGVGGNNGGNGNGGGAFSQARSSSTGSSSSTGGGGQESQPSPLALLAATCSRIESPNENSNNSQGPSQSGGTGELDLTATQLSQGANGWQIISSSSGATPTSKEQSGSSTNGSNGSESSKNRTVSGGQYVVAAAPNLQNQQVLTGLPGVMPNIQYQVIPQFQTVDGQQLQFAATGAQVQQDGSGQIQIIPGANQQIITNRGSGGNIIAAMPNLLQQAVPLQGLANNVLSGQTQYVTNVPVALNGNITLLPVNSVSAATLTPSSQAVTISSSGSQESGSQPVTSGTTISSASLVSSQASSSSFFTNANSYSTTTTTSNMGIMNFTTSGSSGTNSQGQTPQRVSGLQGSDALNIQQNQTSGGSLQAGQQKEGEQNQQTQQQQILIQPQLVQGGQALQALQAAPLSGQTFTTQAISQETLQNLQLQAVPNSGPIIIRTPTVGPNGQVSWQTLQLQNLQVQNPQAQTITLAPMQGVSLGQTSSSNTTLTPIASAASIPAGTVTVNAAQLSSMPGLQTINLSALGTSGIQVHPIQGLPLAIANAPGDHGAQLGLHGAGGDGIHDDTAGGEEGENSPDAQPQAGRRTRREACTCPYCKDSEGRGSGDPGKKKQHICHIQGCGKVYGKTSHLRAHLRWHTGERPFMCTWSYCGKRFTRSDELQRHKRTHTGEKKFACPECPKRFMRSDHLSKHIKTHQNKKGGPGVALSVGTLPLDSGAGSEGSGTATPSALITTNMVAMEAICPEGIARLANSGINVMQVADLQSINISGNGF
# How it was run: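 Chemicals are dosed onto HepG2 cells transfected with multiple cis-promoter reporter constructs, and after 24 h reporter RNA is reverse-transcribed, PCR-amplified and resolved by capillary electrophoresis for fluorescence quantitation; activity is scored up or down against DMSO.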
# [15] = ATG_SREBP_CIS: Attagene CIS-FACTORIAL HepG2 Assay for human Sterol Regulatory Element Binding (SREBP) (AID 2282962); details: HepG2 Attagene cis-factorial SREBP reporter, mRNA; actives raise or lower the signal
# How it was run: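 Endogenous SREBP activity read as cis-element-driven reporter transcript in transiently transfected HepG2, 24 h post-dosing; quantified via RT-PCR plus capillary electrophoresis of fluorescent fragments. Gain or loss of signal fitted relative to DMSO baseline.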
# [16] = target: Signal transducer and activator of transcription 3 (Homo sapiens) (UniProt P40763); assay: ATG_STAT3_CIS: Attagene CIS-FACTORIAL HepG2 Assay for human Signal Transducer and Activator of Transcription 3 (STAT3) (AID 2282963); details: HepG2, Attagene cis-factorial STAT3 reporter transcription; actives raise or lower the signal
# Chain of Signal transducer and activator of transcription 3 (Homo sapiens) (P40763 whole entry, looked up, the tested form may be a part): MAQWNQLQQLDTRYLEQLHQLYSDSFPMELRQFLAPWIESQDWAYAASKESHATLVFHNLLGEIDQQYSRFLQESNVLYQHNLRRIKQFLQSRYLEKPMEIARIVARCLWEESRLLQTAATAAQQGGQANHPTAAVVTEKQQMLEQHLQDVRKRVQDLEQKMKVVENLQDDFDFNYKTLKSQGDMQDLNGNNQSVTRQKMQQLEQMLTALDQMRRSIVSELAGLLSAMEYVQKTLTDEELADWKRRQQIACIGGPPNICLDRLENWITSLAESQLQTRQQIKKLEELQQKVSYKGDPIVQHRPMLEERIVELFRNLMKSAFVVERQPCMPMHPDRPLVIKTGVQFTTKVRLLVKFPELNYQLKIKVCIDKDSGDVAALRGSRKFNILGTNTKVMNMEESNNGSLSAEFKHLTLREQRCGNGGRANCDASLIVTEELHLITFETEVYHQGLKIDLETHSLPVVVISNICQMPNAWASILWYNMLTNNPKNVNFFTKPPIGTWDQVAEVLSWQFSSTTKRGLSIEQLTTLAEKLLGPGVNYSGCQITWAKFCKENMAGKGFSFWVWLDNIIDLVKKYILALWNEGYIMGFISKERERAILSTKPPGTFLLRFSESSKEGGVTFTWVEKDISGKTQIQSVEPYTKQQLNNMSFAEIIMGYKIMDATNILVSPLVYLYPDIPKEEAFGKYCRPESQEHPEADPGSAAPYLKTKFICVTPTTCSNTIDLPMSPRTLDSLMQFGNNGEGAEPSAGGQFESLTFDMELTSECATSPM
# How it was run: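 Fluorescence intensity of 6-FAM-labelled reporter fragments, separated by capillary electrophoresis after RT-PCR, gave the signal. Cells were HepG2 transfected with cis-element reporter units and treated 24 h; fitting was bidirectional relative to DMSO.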
# [17] = ATG_TA_CIS: Attagene CIS-FACTORIAL HepG2 Assay for human TA Basal Promoter (AID 2282964); details: HepG2 Attagene CIS-factorial TA basal promoter reporter; actives raise or lower the signal
# How it was run: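 HepG2 cells transiently transfected with multiple reporter units under cis promoter elements, reporting endogenous transcription factor activity; this endpoint tracks the TA basal promoter as background control. Reporter mRNA after 24 h dosing measured by RT-PCR/capillary electrophoresis; bidirectional fits versus DMSO.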
# [18] = ATG_TCF_b_cat_CIS: Attagene CIS-FACTORIAL HepG2 Assay for human T-Cell-Factor with beta-catenin (TCF/b-cat) (AID 2282965); details: HepG2 TCF/beta-catenin cis-reporter transcription, actives raise or lower the signal
# How it was run: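 Cells of the HepG2 line carry transiently transfected reporter units whose promoters respond to endogenous factors. Twenty-four hours post-dosing, reporter mRNA induction is measured by fluorescent RT-PCR and capillary electrophoresis, with DMSO as baseline.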
# [19] = ATG_TAL_CIS: Attagene CIS-FACTORIAL HepG2 Assay for human TAL Basal Promoter (AID 2282966); details: HepG2 Attagene cis-factorial TAL promoter reporter; actives raise or lower the signal;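 also: background control endpoint measuring basal TAL promoter reporter mRNA not a specific factor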
# How it was run: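 Background-control endpoint: basal TAL promoter reporter transcripts in transiently transfected HepG2, measured 24 h after dosing. Read-out by RT-PCR with fluorescent primer extension and capillary electrophoresis; gain or loss of signal fitted relative to DMSO.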
# [20] = ATG_Sox_CIS: Attagene CIS-FACTORIAL HepG2 Assay for human SRY-box transcription factor (SOX) (AID 2282960); details: HepG2 Attagene cis-factorial SOX reporter, mRNA; actives raise or lower the signal
# How it was run: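 Fluorescence-labelled cDNA fragments from reporter transcripts, sized by CE, give the signal. Cells: HepG2, transiently transfected with cis-regulated reporter units. Exposure 24 h; DMSO negative control; bidirectional curve fitting.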
smiles,measurement,setting,value
CCOc1ccc(C(C)(C)COCc2cccc(Oc3ccccc3)c2)cc1,outcome,[1],inactive
same,outcome,[2],inactive
same,outcome,[3],inactive
same,outcome,[4],inactive
same,outcome,[5],inactive
same,outcome,[6],inactive
same,outcome,[7],inactive
same,outcome,[8],inactive
same,outcome,[9],inactive
same,outcome,[10],inactive
same,AC50,[11],1.93 µM (active)
same,outcome,[12],inactive
same,outcome,[13],inactive
same,outcome,[14],inactive
same,outcome,[15],inactive
same,outcome,[16],inactive
same,outcome,[17],inactive
same,outcome,[18],inactive
same,outcome,[19],inactive
O=P(Oc1ccccc1)(Oc1ccccc1)Oc1ccccc1,outcome,[1],inactive
same,AC50,[2],33.4 µM (active)
same,outcome,[3],inactive
same,outcome,[4],inactive
same,outcome,[5],inactive
same,outcome,[6],inactive
same,AC50,[7],53.4 µM (active)
same,AC50,[8],33.4 µM (active)
same,outcome,[9],inactive
same,AC50,[10],33.4 µM (active)
same,AC50,[11],8.63 µM (active)
same,outcome,[12],inactive
same,outcome,[14],inactive
same,AC50,[15],16.7 µM (active)
same,AC50,[17],42 µM (active)
same,outcome,[18],inactive
same,outcome,[19],inactive
COP(=O)(CCC(=O)NCO)OC,outcome,[1],inactive
same,outcome,[2],inactive
same,outcome,[3],inactive
same,outcome,[4],inactive
same,outcome,[5],inactive
same,outcome,[6],inactive
same,outcome,[7],inactive
same,outcome,[8],inactive
same,outcome,[9],inactive
same,outcome,[10],inactive
same,outcome,[11],inactive
same,outcome,[12],inactive
same,outcome,[13],inactive
same,outcome,[20],inactive
same,outcome,[14],inactive
same,outcome,[15],inactive
same,outcome,[16],inactive
same,outcome,[17],inactive
same,outcome,[18],inactive
same,outcome,[19],inactive
Cc1ccc(C(=O)Cl)cc1,outcome,[1],inactive
same,outcome,[2],inactive
same,outcome,[3],inactive
same,outcome,[4],inactive
same,outcome,[5],inactive
same,outcome,[6],inactive
same,outcome,[7],inactive
same,outcome,[8],inactive
same,outcome,[9],inactive
same,outcome,[10],inactive
same,outcome,[11],inactive
same,outcome,[12],inactive
same,outcome,[13],inactive
same,outcome,[20],inactive
same,outcome,[14],inactive
same,outcome,[15],inactive
same,outcome,[16],inactive
same,outcome,[17],inactive
same,outcome,[18],inactive
same,outcome,[19],inactive
CCCCOCCOP(=O)(OCCOCCCC)OCCOCCCC,outcome,[1],inactive
same,AC50,[2],24.7 µM (active)
same,outcome,[2],inactive
same,outcome,[3],inactive
same,outcome,[5],inactive
same,outcome,[6],inactive
same,outcome,[7],inactive
same,outcome,[8],inactive
same,outcome,[10],inactive
same,outcome,[12],inactive
same,outcome,[13],inactive
same,outcome,[20],inactive
same,outcome,[14],inactive
same,outcome,[15],inactive
same,outcome,[16],inactive
same,outcome,[17],inactive
same,outcome,[18],inactive
same,outcome,[19],inactive
O=c1[nH]c2ccccc2c(=O)o1,outcome,[1],inactive
same,outcome,[2],inactive
same,outcome,[3],inactive
same,outcome,[4],inactive
same,outcome,[5],inactive
same,outcome,[6],inactive
same,outcome,[7],inactive
same,outcome,[8],inactive
same,outcome,[9],inactive
same,outcome,[10],inactive
same,outcome,[11],inactive
same,outcome,[12],inactive
same,outcome,[13],inactive
same,outcome,[20],inactive
same,outcome,[14],inactive
same,outcome,[15],inactive
same,outcome,[16],inactive
same,outcome,[17],inactive
same,outcome,[18],inactive
same,outcome,[19],inactive
CC(C)CBr,outcome,[1],inactive
same,outcome,[2],inactive
same,outcome,[3],inactive
same,outcome,[4],inactive
same,outcome,[5],inactive
same,outcome,[6],inactive
same,outcome,[7],inactive
same,outcome,[8],inactive
same,outcome,[9],inactive
same,outcome,[10],inactive
same,outcome,[11],inactive
same,outcome,[12],inactive
same,outcome,[13],inactive
same,outcome,[14],inactive
same,outcome,[15],inactive
same,outcome,[17],inactive
same,outcome,[18],inactive
same,outcome,[19],inactive
